Test results: PubChem BioAssay (NCATS)
Results filed as inconclusive are left out. The source made the active and inactive calls. Unless noted, calls follow the shape of the dose curve; as a rule, active = well fitted curve in the direction sought with a large enough effect; inconclusive = small, poorly fitted or top-dose-only effect, or another doubt; inactive = no such curve, though single readings can be large; an effect the other way counts as inactive or inconclusive.

Tests used:
[1] = Cell Viability - HepG2 (AID 433; calls by dose curve;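 also: potency is read from the fitted curve at half-maximal effect; cells exposed to compound for 40 hours; potency for ATP loss meaning cytotoxicity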); settings: qHTS
In short: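 Read-out is luciferase-based quantitation of cellular ATP as a measure of viable HepG2 cells after 40 h treatment at 37 °C. Signal decrease is scaled between DMSO-only and 100 uM tamoxifen controls, with AC50 fitted by the Hill equation.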

[2] = Cell Viability - MRC5 (AID 434; calls by dose curve;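 also: potency is read from the fitted curve at half-maximal effect; cells exposed to compound for 40 hours at 37 °C; potency reflects cytotoxicity seen as loss of intracellular ATP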); settings: MRC5 lung fibroblast viability, qHTS
In short: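 AC50 values come from Hill-equation fits of intracellular ATP loss, measured by CellTiter-Glo luminescence. Normal lung fibroblasts (MRC5) had 40 hr compound treatment at 37 C, normalized between DMSO and 100 uM tamoxifen.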

[3] = Cell Viability - HUV-EC-C (AID 542); settings: HUV-EC-C endothelial cell viability, qHTS; series mostly up to 92.2 µM;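 also: cells exposed to compound for 40 hours; % is scaled to controls: 0 for no effect and ±100 for the full control effect; nearly all actives have a fitted effect of over 35% in size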
In short: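 Cells were seeded at 1000 per well and incubated 5 hr at 37 °C before compound addition. After 40 hr at 37 °C, CellTiter-Glo reagent was added for 20 min and luminescence read. AC50 values came from Hill-equation modelling.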

[4] = Cellular Toxicity (caspase-3) Mesangial (AID 660); settings: mesangial cells, normalized: DMSO 0%, 100 µM tamoxifen 100%; series mostly up to 91.7 µM;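 also: combined caspase 3 and 7 activity read by Caspase-Glo luminescence; cells exposed to compound for 16 h before the caspase read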
In short: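 Seed cells derived from normal human renal glomeruli, incubate 5 h, add compounds across concentrations and incubate 16 h at 37 °C. Caspase 3/7 activation is then quantified by luciferase light, with AC50 derived by Hill modeling.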

[5] = Cell Viability - LYMP2-001 (AID 921); settings: LYMP2-001 lymphoblastoid cell viability; series mostly up to 92.2 µM;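 also: cells exposed to compound for 24 h at 37 °C; 0% = DMSO only and full inhibition = tetraoctylammonium bromide control wells; nearly all actives have a fitted effect of over 70% in size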
In short: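 Steps: seed 2500 lymphoblastoid cells/well; 5 hr, 37 C; add compound; 24 hr, 37 C; CellTiter-Glo reagent, 30 min room temperature; read luminescence. Concentration-response modeled by Hill equation for AC50.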

[6] = MultiTox-Fluor Cytotoxicity Assay - LYMP1-002 - Dead Cells (AID 960); settings: LYMP1-002 lymphoblastoid cells, dead-cell protease fluorescence; series mostly up to 46.1 µM;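 also: 0% = DMSO and 100% = tetraoctylammonium bromide; nearly all actives have a fitted effect of over 60% in size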
In short: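 Cells were plated, rested 5 hr, then treated with compound dilution series for 16 hr at 37 C. After adding substrate reagent and 60 min at room temperature, dead-cell protease fluorescence gave concentration-response curves fitted by the Hill equation.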

[7] = Cell Viability - LYMP2-013 (AID 970); settings: LYMP2-013 lymphoblastoid cells viability; series mostly up to 92.2 µM;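 also: cells exposed to compound for 24 h at 37 °C; nearly all actives have a fitted effect of over 55% in size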; also: potency is read from the fitted curve at half-maximal effect
In short: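 Cytotoxicity is scored as a concentration-dependent drop in intracellular ATP in human lymphoblastoid cells after 24 hr compound exposure at 37 C. ATP is quantified by luciferase luminescence, and AC50 values come from Hill-equation modeling.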

[8] = Cell Viability - LYMP2-021 (AID 974); settings: LYMP2-021 lymphoblastoid cells viability; series mostly up to 92.2 µM;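 also: compound exposure lasts 24 hours at 37 °C; nearly all actives have a fitted effect of over 55% in size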; also: potency is read from the fitted curve at half-maximal effect
In short: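 Loss of cellular ATP, measured with a luciferase-based CellTiter-Glo readout, serves as the toxicity signal in human lymphoblastoid cells treated for 24 hours at 37 C. Potency is reported as AC50 from a standard Hill model.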

[9] = Cell Viability - LYMP2-006 (AID 978); settings: LYMP2-006 lymphoblastoid cell viability, qHTS; series mostly up to 92.2 µM; also: nearly all actives have a fitted effect of over 60% in size; also: potency is read from the fitted curve at half-maximal effect
In short: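 Cells are seeded at 2500 per well and rested 5 hr at 37 C. Compounds are added across a concentration series for 24 hr at 37 C, after which ATP is quantified by luciferase luminescence.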

[10] = Cell Viability - LYMP2-010 (AID 981); settings: LYMP2-010 lymphoblastoid cell viability, qHTS; series mostly up to 92.2 µM; also: nearly all actives have a fitted effect of over 55% in size; also: potency is read from the fitted curve at half-maximal effect
In short: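 Steps: seed 2500 LYMP2-010 cells per well; incubate 5 hr at 37 C; add compound; incubate 24 hr at 37 C; add CellTiter-Glo, wait 30 min at room temperature; read luminescence. Concentration-response fitted to Hill equation for AC50.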

[11] = Cell Viability - LYMP2-024 (AID 988); settings: LYMP2-024 lymphoblastoid cell viability; series mostly up to 92.2 µM; also: nearly all actives have a fitted effect of over 60% in size; also: potency is read from the fitted curve at half-maximal effect
In short: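 qHTS cytotoxicity, human lymphoblastoid line, complete medium; 24 h cpd treatment, 37 C; CellTiter-Glo ATP luminescence readout; tetraoctylammonium bromide positive control; AC50 via Hill fit.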

[12] = Cell Viability - LYMP1-002 - Assay at 24 hr (AID 993); settings: LYMP1-002 lymphoblastoid cells viability; series mostly up to 92.2 µM; also: % is scaled to controls: 0 for no effect and ±100 for the full control effect
In short: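 Acute toxicity is measured as concentration-dependent loss of cellular ATP in a human lymphoblastoid line (Coriell LYMP1-002) after 24 h treatment in complete medium. ATP is quantified by luciferase luminescence and AC50 derived by Hill modelling.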

[13] = qHTS assay for small molecule activators of the p53 signaling pathway (AID 651743; active = well fitted activation curve with a large enough effect in the signal ratio, not every such curve was filed as active; the % refers to the signal ratio; also: potency is read from the fitted curve at half-maximal effect; as to activation: % of control where 0% means no effect); settings: HCT-116 p53RE-bla, beta-lactamase FRET ratio, 16 h; activation: stronger effect = higher value
In short: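 After 16 hours compound treatment at 37 C, HCT-116 cells stably expressing p53RE-driven beta-lactamase were loaded with LiveBLAzer B/G FRET substrate for 2 hours at room temperature. Fluorescence intensity served as the p53 activation read-out.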

[14] = target: Nuclear receptor ROR-gamma (Homo sapiens) (UniProt P51449); experiment: qHTS assay for small molecule antagonists of the retinoid-related orphan receptor gamma (ROR-gamma) signaling pathway (AID 651802); settings: ROR-gamma antagonist cell reporter assay; series mostly up to 92.2 µM; also: nearly all actives have a fitted effect of over 60% in size; also: potency is read from the fitted curve at half-maximal effect
In short: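 Steps: cells dispensed; compound or DMSO transferred by pin tool; doxycycline added to induce the ROR response element-driven luciferase; plates held 16hr at 37C; ONE-Glo added and luminescence measured.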

[15] = qHTS assay for small molecule antagonists of the retinoid-related orphan receptor gamma (ROR-gamma) signaling pathway - cell viability counter screen (AID 720652; active = well fitted curve in the direction sought with a large enough effect in the repeat runs; an effect the other way counts as inactive or inconclusive;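 also: CHO reporter cells with doxycycline-induced ROR-gamma expression; compound exposure lasted 16 hr before ATP read; % is scaled to controls: 0 for no effect and ±100 for the full control effect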); settings: RORgamma reporter cell line viability counter screen; series mostly up to 92.2 µM
In short: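 Steps: seed CHO cells bearing TET-inducible ROR and ROR response element-luciferase; rest 5 hr at 37 C; add compound, then doxycycline; incubate 16 hr; add CellTiter-Glo and read luminescence as ATP-based viability.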

[16] = qHTS assay for small molecule activators of the human pregnane X receptor (PXR) signaling pathway (AID 720659; call rule not given here; also: 0% is about no effect); settings: DPX-2 HepG2 CYP3A4-luciferase, 24 h; series mostly up to 92.3 µM
[17] = Cell Viability - LYMP2-011 (AID 969); settings: LYMP2-011 lymphoblastoid cells viability; series mostly up to 92.2 µM; also: nearly all actives have a fitted effect of over 60% in size; also: potency is read from the fitted curve at half-maximal effect
In short: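 In this qHTS cytotoxicity format, compounds are tested across concentrations on human lymphoblastoid cells in complete medium for 24 hours at 37 C. Viability is taken as cellular ATP measured by luciferase luminescence.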

[18] = Cell Viability - LYMP2-020 (AID 986); settings: series mostly up to 92.2 µM;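 also: cells exposed to compound for 24 h at 37 °C; nearly all actives have a fitted effect of over 55% in size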; also: potency is read from the fitted curve at half-maximal effect
In short: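 Seed 2500 cells per well and incubate 5 hr at 37 C. Add compounds at a concentration series and incubate 24 hr at 37 C. Add CellTiter-Glo, wait 30 min at RT, read luminescence, and fit a Hill curve for AC50.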

[19] = qHTS assay for cell viability of the p53RE-bla HCT-116 cell line (AID 743292); settings: p53RE-bla HCT-116 viability, ATP luminescence, 16 h; series mostly up to 95 µM
In short: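 ATP-based luminescence, 16 h compound exposure at 37 C, p53RE-bla HCT-116 cells at 4,000/well.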

Nuclear receptor ROR-gamma (Homo sapiens), sequence (P51449 whole entry, looked up): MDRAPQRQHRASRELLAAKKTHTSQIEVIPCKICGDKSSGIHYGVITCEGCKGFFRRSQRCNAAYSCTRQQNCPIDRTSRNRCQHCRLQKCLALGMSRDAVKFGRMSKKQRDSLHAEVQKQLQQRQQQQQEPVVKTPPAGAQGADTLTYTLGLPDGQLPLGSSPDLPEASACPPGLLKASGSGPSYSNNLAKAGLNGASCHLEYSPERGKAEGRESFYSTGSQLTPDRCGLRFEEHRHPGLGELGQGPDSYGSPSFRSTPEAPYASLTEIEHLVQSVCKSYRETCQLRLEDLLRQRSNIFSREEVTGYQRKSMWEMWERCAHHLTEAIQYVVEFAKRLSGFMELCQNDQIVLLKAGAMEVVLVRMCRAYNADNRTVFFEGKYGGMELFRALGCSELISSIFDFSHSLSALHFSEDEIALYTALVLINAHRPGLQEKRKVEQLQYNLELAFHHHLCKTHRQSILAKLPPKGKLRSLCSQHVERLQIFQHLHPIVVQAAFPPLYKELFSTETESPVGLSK

O=[N+]([O-])c1ccc(O)c([N+](=O)[O-])c1
inactive: Potency [1] > 92 µM | Potency [2] > 92 µM | Potency [3] | outcome [4] | Potency [5] | Potency [6] | Potency [7] | Potency [8] | Potency [9] | Potency [10] | Potency [11] | Potency [12] | activation [13] 9.63% | Potency [15] | outcome [16]
active: Potency [14] 6.68 µM

CCN(CC)CCO
inactive: Potency [1] > 92 µM | Potency [2] > 92 µM | Potency [3] | outcome [4] | Potency [5] | Potency [6] | Potency [17] | Potency [7] | Potency [8] | Potency [9] | Potency [10] | Potency [18] | Potency [11] | Potency [12] | activation [13] 0.771% | Potency [14] | Potency [15] | Potency [19] | outcome [16]

Oc1cccc(Cl)c1
inactive: Potency [1] > 92 µM | Potency [2] > 92 µM | Potency [3] | outcome [4] | Potency [5] | Potency [6] | Potency [17] | Potency [8] | Potency [9] | Potency [10] | Potency [18] | Potency [11] | activation [13] 0.857% | Potency [14] | Potency [15] | outcome [16]

Cc1cccc(C)c1N
inactive: Potency [1] > 92 µM | outcome [4] | Potency [5] | Potency [6] | Potency [17] | Potency [7] | Potency [9] | Potency [10] | Potency [18] | Potency [11] | Potency [12] | activation [13] 1.32% | Potency [14] | Potency [19] | outcome [16]

CC(C)C#N
inactive: Potency [1] > 92 µM | Potency [3] | outcome [4] | Potency [5] | Potency [6] | Potency [17] | Potency [7] | Potency [10] | Potency [18] | Potency [11] | Potency [12] | Potency [14] | Potency [15] | outcome [16]

CC(C)OS(C)(=O)=O
inactive: Potency [1] > 92 µM | Potency [2] > 92 µM | Potency [3] | outcome [4] | Potency [5] | Potency [7] | Potency [8] | Potency [9] | Potency [10] | Potency [18] | Potency [12] | activation [13] -0.853% | Potency [15] | Potency [19] | outcome [16]

CCSC(=O)N1CCCCCC1
inactive: Potency [1] > 92 µM | Potency [2] > 92 µM | Potency [3] | Potency [5] | Potency [6] | Potency [17] | Potency [8] | Potency [9] | Potency [10] | Potency [18] | Potency [11] | Potency [14] | Potency [15] | Potency [19] | outcome [16]

CCNCC
inactive: Potency [1] > 92 µM | Potency [2] > 92 µM | Potency [3] | outcome [4] | Potency [5] | Potency [6] | Potency [7] | Potency [8] | Potency [9] | Potency [10] | Potency [18] | Potency [11] | Potency [14] | Potency [15] | outcome [16]

c1ccc2c(c1)ccc1cc3c(ccc4ccccc43)cc12
active: Potency [13] 39.8 µM
inactive: Potency [14]

CCCCOCC1CO1 (centres undefined)
inactive: Potency [1] > 92 µM | Potency [2] > 92 µM | outcome [4] | Potency [6] | Potency [17] | Potency [7] | Potency [8] | Potency [9] | Potency [10] | Potency [11] | activation [13] -1.31% | Potency [14] | Potency [15] | Potency [19] | outcome [16]

C=CCOCC1CO1 (centres undefined)
inactive: Potency [1] > 92 µM | Potency [2] > 92 µM | Potency [3] | Potency [5] | Potency [6] | Potency [17] | Potency [7] | Potency [8] | Potency [9] | Potency [10] | Potency [18] | Potency [11] | Potency [12] | activation [13] -3.48% | Potency [14] | Potency [15] | Potency [19] | outcome [16]

BrCC(Br)(Br)Br
active: Potency [17] 39.8 µM | Potency [7] 25.1 µM | Potency [8] 20 µM | Potency [9] 15.8 µM | Potency [10] 12.6 µM | Potency [18] 15.8 µM | Potency [11] 12.6 µM
inactive: Potency [1] > 92 µM | Potency [3] | Potency [6] | Potency [12] | activation [13] -0.838% | Potency [19] | outcome [16]
